# From the supplement of paper PMC8728848
# The full list was thinned out, with the strongest signals kept by preference.
# Tests used:
# Experiment in all cases: glycan array binding signal (z-score within array); higher = stronger binding
# Conditions in all cases: glycan notation: IUPAC condensed, linker removed
# [1] = biological target: Fuc(a1-2)Gal(b1-3)GalNAc(a1-3)[Fuc(a1-2)]Gal(b1-4)Glc
# Procedure, shortened: (§1)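 Columns mapping to the same glycan were averaged after glycan names were converted to IUPAC-condensed notation. The data come from 3228 arrays in the Consortium for Functional Glycomics database, limited to those with an available protein sequence. Binding is reported as a within-array Z-score averaged across arrays of one protein sequence and across linkers.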
# [2] = biological target: Fuc(a1-2)Gal(b1-3)GalNAc(b1-3)Gal
# Procedure, shortened: as §1
# [3] = biological target: Fuc(a1-2)Gal(b1-4)[Fuc(a1-3)]GlcNAc(b1-3)GalNAc
# Procedure, shortened: as §1
# [4] = biological target: Fuc(a1-2)[Gal(a1-3)]Gal(b1-3)GlcNAc
# Procedure, shortened: as §1
# [5] = biological target: Fuc(a1-2)[Gal(a1-3)]Gal(b1-4)GlcNAc(b1-2)Man
# Procedure, shortened: as §1
# [6] = biological target: Fuc(a1-2)[GalNAc(a1-3)]Gal(b1-3)GlcNAc(b1-6)GalNAc
# Procedure, shortened: as §1
# [7] = biological target: Fuc(a1-3)[Gal(b1-4)]GlcNAc
# Procedure, shortened: as §1
# [8] = biological target: Fuc(a1-3)[GalNAc(b1-4)]GlcNAc
# Procedure, shortened: as §1
# [9] = biological target: Gal(b1-3)GlcNAc(b1-3)Gal(b1-4)GlcNAc(b1-2)Man(a1-3)[Gal(b1-3)GlcNAc(b1-3)Gal(b1-4)GlcNAc(b1-2)Man(a1-6)]Man(b1-4)GlcNAc(b1-4)GlcNAc
# Procedure, shortened: as §1
# Gal(b1-4)GlcNAc = biological target: Gal(b1-4)GlcNAc
# Procedure, shortened: as §1
# [10] = biological target: Gal(b1-4)GlcNAc(b1-2)Man(a1-3)[Gal(b1-4)GlcNAc(b1-2)Man(a1-6)]Man(b1-4)GlcNAc(b1-4)[Fuc(a1-6)]GlcNAc
# Procedure, shortened: as §1
# [11] = biological target: Gal(b1-4)GlcNAc(b1-2)[Gal(b1-4)GlcNAc(b1-6)]Man(a1-6)[Gal(b1-4)GlcNAc(b1-2)Man(a1-3)]Man(b1-4)GlcNAc(b1-4)[Fuc(a1-6)]GlcNAc
# Procedure, shortened: as §1
# [12] = biological target: Gal(b1-4)GlcNAc(b1-3)Gal(b1-4)GlcNAc(b1-2)[Gal(b1-4)GlcNAc(b1-3)Gal(b1-4)GlcNAc(b1-6)]Man(a1-6)[Gal(b1-4)GlcNAc(b1-3)Gal(b1-4)GlcNAc(b1-2)Man(a1-3)]Man(b1-4)GlcNAc(b1-4)GlcNAc
# Procedure, shortened: as §1
# [13] = biological target: Gal(b1-4)GlcNAc(b1-3)Gal(b1-4)GlcNAc(b1-3)Gal(b1-4)GlcNAc(b1-3)Gal(b1-4)GlcNAc(b1-3)Gal(b1-4)GlcNAc(b1-2)Man(a1-3)[Gal(b1-4)GlcNAc(b1-3)Gal(b1-4)GlcNAc(b1-3)Gal(b1-4)GlcNAc(b1-3)Gal(b1-4)GlcNAc(b1-3)Gal(b1-4)GlcNAc(b1-2)Man(a1-6)]Man(b1-4)GlcNAc(b1-4)GlcNAc
# Procedure, shortened: as §1
# [14] = biological target: Gal(b1-4)GlcNAc(b1-3)Gal(b1-4)GlcNAc(b1-3)Gal(b1-4)GlcNAc(b1-3)Gal(b1-4)GlcNAc(b1-3)Gal(b1-4)GlcNAc(b1-2)[Gal(b1-4)GlcNAc(b1-3)Gal(b1-4)GlcNAc(b1-3)Gal(b1-4)GlcNAc(b1-3)Gal(b1-4)GlcNAc(b1-3)Gal(b1-4)GlcNAc(b1-6)]Man(a1-6)[Gal(b1-4)GlcNAc(b1-3)Gal(b1-4)GlcNAc(b1-3)Gal(b1-4)GlcNAc(b1-3)Gal(b1-4)GlcNAc(b1-3)Gal(b1-4)GlcNAc(b1-2)Man(a1-3)]Man(b1-4)GlcNAc(b1-4)[Fuc(a1-6)]GlcNAc
# Procedure, shortened: as §1
# [15] = biological target: Gal3S(b1-3)[Fuc(a1-4)]GlcNAc
# Procedure, shortened: as §1
# Gal6S(b1-4)Glc6S = biological target: Gal6S(b1-4)Glc6S
# Procedure, shortened: as §1
# [16] = biological target: GalNAc(b1-3)Gal(a1-4)Gal(b1-4)GlcNAc
# Procedure, shortened: as §1
# [17] = biological target: Glc(a1-4)Glc(a1-4)Glc(a1-4)Glc
# Procedure, shortened: as §1
# [18] = biological target: GlcNAc(a1-4)Gal(b1-4)GlcNAc
# Procedure, shortened: as §1
# [19] = biological target: GlcNAc(b1-2)[GlcNAc(b1-6)]Man(a1-6)[GlcNAc(b1-2)Man(a1-3)]Man(b1-4)GlcNAc(b1-4)[Fuc(a1-6)]GlcNAc
# Procedure, shortened: as §1
# [20] = biological target: GlcNAc(b1-3)Gal(b1-4)GlcNAc(b1-3)Gal(b1-4)GlcNAc(b1-2)Man(a1-3)[GlcNAc(b1-3)Gal(b1-4)GlcNAc(b1-3)Gal(b1-4)GlcNAc(b1-2)Man(a1-6)]Man(b1-4)GlcNAc(b1-4)GlcNAc
# Procedure, shortened: as §1
# [21] = biological target: GlcNAc(b1-3)Gal(b1-4)GlcNAc(b1-3)Gal(b1-4)GlcNAc(b1-2)Man(a1-3)[GlcNAc(b1-3)Gal(b1-4)GlcNAc(b1-3)Gal(b1-4)GlcNAc(b1-2)Man(a1-6)]Man(b1-4)GlcNAc(b1-4)[Fuc(a1-6)]GlcNAc
# Procedure, shortened: as §1
# [22] = biological target: GlcNAc(b1-3)Gal(b1-4)GlcNAc(b1-3)Gal(b1-4)GlcNAc(b1-3)Gal(b1-4)GlcNAc(b1-2)Man(a1-3)[GlcNAc(b1-3)Gal(b1-4)GlcNAc(b1-3)Gal(b1-4)GlcNAc(b1-3)Gal(b1-4)GlcNAc(b1-2)Man(a1-6)]Man(b1-4)GlcNAc(b1-4)[Fuc(a1-6)]GlcNAc
# Procedure, shortened: as §1
# [23] = biological target: GlcNAc(b1-4)GlcNAc(b1-4)GlcNAc(b1-4)GlcNAc(b1-4)GlcNAc(b1-4)GlcNAc
# Procedure, shortened: as §1
# GlcNAc(b1-6)GalNAc = biological target: GlcNAc(b1-6)GalNAc
# Procedure, shortened: as §1
# [24] = biological target: Man(a1-2)Man(a1-6)[Man(a1-3)]Man(a1-6)[Man(a1-2)Man(a1-2)Man(a1-3)]Man(b1-4)GlcNAc(b1-4)GlcNAc
# Procedure, shortened: as §1
# [25] = biological target: Neu5Ac(a2-3)Gal(b1-3)GalNAc(b1-4)[Neu5Ac(a2-8)Neu5Ac(a2-3)]Gal(b1-4)Glc
# Procedure, shortened: as §1
# [26] = biological target: Neu5Ac(a2-3)Gal(b1-3)GlcNAc
# Procedure, shortened: as §1
# [27] = biological target: Neu5Ac(a2-3)Gal(b1-3)[GlcNAc(b1-6)]GalNAc
# Procedure, shortened: as §1
# [28] = biological target: Neu5Ac(a2-3)Gal(b1-3)[Neu5Ac(a2-6)]GlcNAc(b1-3)[Fuc(a1-3)[Gal(b1-4)]GlcNAc(b1-6)]Gal(b1-4)Glc
# Procedure, shortened: as §1
# [29] = biological target: Neu5Ac(a2-3)Gal(b1-3)]Neu5Ac(a2-3)Gal(b1-4)]GlcNAc
# Procedure, shortened: as §1
# [30] = biological target: Neu5Ac(a2-3)Gal(b1-4)GlcNAc(b1-3)Gal(b1-4)GlcNAc(b1-3)Gal(b1-4)GlcNAc
# Procedure, shortened: as §1
# [31] = biological target: Neu5Ac(a2-3)Gal(b1-4)[Fuc(a1-3)]GlcNAc(b1-3)GalNAc
# Procedure, shortened: as §1
# [32] = biological target: Neu5Ac(a2-3)[Neu5Ac(a2-6)]GalNAc
# Procedure, shortened: as §1
# [33] = biological target: Neu5Ac(a2-6)Gal(b1-4)GlcNAc(b1-2)[Neu5Ac(a2-6)Gal(b1-4)GlcNAc(b1-4)]Man(a1-3)[GlcNAc(b1-4)][Neu5Ac(a2-6)Gal(b1-4)GlcNAc(b1-2)[Neu5Ac(a2-6)Gal(b1-4)GlcNAc(b1-6)]Man(a1-6)]Man(b1-4)GlcNAc(b1-4)GlcNAc
# Procedure, shortened: as §1
# [34] = biological target: Neu5Ac(a2-6)Gal(b1-4)GlcNAc(b1-2)[Neu5Ac(a2-6)Gal(b1-4)GlcNAc(b1-4)]Man(a1-3)[GlcNAc(b1-4)][Neu5Ac(a2-6)Gal(b1-4)GlcNAc(b1-4)Man(a1-6)]Man(b1-4)GlcNAc(b1-4)GlcNAc
# Procedure, shortened: as §1
# [35] = biological target: Neu5Ac(a2-6)Gal(b1-4)GlcNAc(b1-3)Gal(b1-4)GlcNAc(b1-3)GalNAc
# Procedure, shortened: as §1
# [36] = biological target: Neu5Ac(a2-6)Gal(b1-4)GlcNAc(b1-3)Gal(b1-4)[Fuc(a1-3)]GlcNAc(b1-3)Gal(b1-4)[Fuc(a1-3)]GlcNAc
# Procedure, shortened: as §1
# [37] = biological target: Neu5Ac(a2-6)GalNAc(b1-4)GlcNAc6S
# Procedure, shortened: as §1
# [38] = biological target: Neu5Ac(a2-8)Neu5Ac(a2-3)[Gal(b1-3)GalNAc(b1-4)]Gal(b1-4)Glc
# Procedure, shortened: as §1
# [39] = biological target: Neu5Gc(a2-3)Gal(b1-4)GlcNAc
# Procedure, shortened: as §1
# [40] = biological target: Neu5Gc(a2-3)Gal(b1-4)GlcNAc(b1-3)Gal(b1-4)GlcNAc(b1-2)Man(a1-3)[Neu5Gc(a2-3)Gal(b1-4)GlcNAc(b1-3)Gal(b1-4)GlcNAc(b1-2)Man(a1-6)]Man(b1-4)GlcNAc(b1-4)GlcNAc
# Procedure, shortened: as §1
# Neu5Gc(a2-6)GalNAc = biological target: Neu5Gc(a2-6)GalNAc
# Procedure, shortened: as §1
# [41] = biological target: Neu5Gc(a2-8)Neu5Gc(a2-3)Gal(b1-4)GlcNAc(b1-3)Gal(b1-4)GlcNAc
# Procedure, shortened: as §1
binder,measurement,setting,value
CTAEGIKKFEGDGYELFKDNFPAGEKFDNDDTNDQFYTVIF [MUB40 (Lactobacillus reuteri)],glycan array binding signal (z-score),[1],-0.41
same,glycan array binding signal (z-score),[2],-0.251
same,glycan array binding signal (z-score),[3],3.56
same,glycan array binding signal (z-score),[4],-0.002
same,glycan array binding signal (z-score),[5],2.44
same,glycan array binding signal (z-score),[6],-0.425
same,glycan array binding signal (z-score),[7],0.464
same,glycan array binding signal (z-score),[8],-0.365
same,glycan array binding signal (z-score),[9],4.29
same,glycan array binding signal (z-score),Gal(b1-4)GlcNAc,-0.134
same,glycan array binding signal (z-score),[10],-0.425
same,glycan array binding signal (z-score),[11],0.328
same,glycan array binding signal (z-score),[12],-0.339
same,glycan array binding signal (z-score),[13],3.44
same,glycan array binding signal (z-score),[14],2.67
same,glycan array binding signal (z-score),[15],0.295
same,glycan array binding signal (z-score),Gal6S(b1-4)Glc6S,-0.817
same,glycan array binding signal (z-score),[16],-0.189
same,glycan array binding signal (z-score),[17],-0.331
same,glycan array binding signal (z-score),[18],-0.247
same,glycan array binding signal (z-score),[19],0.341
same,glycan array binding signal (z-score),[20],1.03
same,glycan array binding signal (z-score),[21],2.39
same,glycan array binding signal (z-score),[22],4.26
same,glycan array binding signal (z-score),[23],-0.138
same,glycan array binding signal (z-score),GlcNAc(b1-6)GalNAc,-0.355
same,glycan array binding signal (z-score),[24],-0.33
same,glycan array binding signal (z-score),[25],1.18
same,glycan array binding signal (z-score),[26],-0.358
same,glycan array binding signal (z-score),[27],1.11
same,glycan array binding signal (z-score),[28],-0.114
same,glycan array binding signal (z-score),[29],-0.307
same,glycan array binding signal (z-score),[30],1.72
same,glycan array binding signal (z-score),[31],0.351
same,glycan array binding signal (z-score),[32],1.33
same,glycan array binding signal (z-score),[33],0.5
same,glycan array binding signal (z-score),[34],-0.219
same,glycan array binding signal (z-score),[35],3.03
same,glycan array binding signal (z-score),[36],1.24
same,glycan array binding signal (z-score),[37],2.71
same,glycan array binding signal (z-score),[38],-0.27
same,glycan array binding signal (z-score),[39],2.42
same,glycan array binding signal (z-score),[40],2.75
same,glycan array binding signal (z-score),Neu5Gc(a2-6)GalNAc,0.011
same,glycan array binding signal (z-score),[41],2.42
